This note sets out measurements from PubChem BioAssay AID651724 (National Center for Advancing Translational Sciences (NCATS), 2012).

Among all 340,000 compounds or so, about 1,700 (0.5%) were called active. Not shown: some 2% with an inconclusive outcome. Cut-off read from the data, not from the text of the source: active = activity change below about -65%; inconclusive = mostly about -30% to -63%; inactive = weaker than that. The entries come from a sample that favours actives as a whole.
% is set by controls: 0 for no effect and ±100 for the full control effect.

For the assay, the system named is CtBP / adenovirus E1A interaction (AlphaScreen). Description: qHTS Assay for Inhibitors of the CtBP/E1A Interaction. As to conditions: AlphaScreen GST-E1A/His-CtBP binding, 1536-well; stronger effect = lower value. A digest of the protocol: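 AlphaScreen with 125 nM GST-E1A and 125 nM His-CtBP (5X stocks) in Tris pH 8.0, 300 mM NaCl, BSA, Tween 20, TCEP. Compounds preincubated 2 h at 37 deg C, then glutathione donor/nickel acceptor beads added for 1 h at 37 deg C in dark.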
(In general: qHTS replaces the single test concentration by a dilution series.)
As to `O=C(NCCc1ccco1)c1nn(Cc2ccccc2)c(=O)c2ccccc12`, the activity change is -2.1% (inactive). As for `COc1cccc(C(NC(C)=O)c2nc(-c3cnc4ccccc4c3)cs2)c1` (stereo unspecified), the figure is -20.3% (inactive); as for `CCCS(=O)(=O)NC(=O)C1(C)CCCN(C(=O)c2ccnc(Cl)c2)C1` (stereo unspecified), -15.6% (inactive). `CNC(=S)N1CCN(c2ccccn2)CC1`: the activity change is 5.96% (inactive). As for `O=C(Nc1ccc2c(c1)OCCO2)C(C1CC1)N1CCC(Cc2ccccc2)CC1` (stereo unspecified), the figure is -10.3% (inactive); as for `CCCCCNC(=O)Cc1ccc(OC)cc1`, 12.5% (inactive); as for `CN1OC[C@@H]2CN(S(=O)(=O)c3cccc(C(F)(F)F)c3)[C@H](c3ccc(-c4cc5ccccc5o4)cc3)C[C@@H]21`, -21.8% (inactive). For `CCc1nc2c(OCc3ccc(Cl)cc3Cl)cccn2c1N(C)C(=O)C(C)C`, the activity change was -14.5% (inactive). In the case of `COc1ccc(CCNS(=O)(=O)c2cccc3cccnc23)cc1OC`, the activity change is -9.76% (inactive). Next, `COc1ccc(CC(=O)NCC(=O)N/N=C/c2cc(Br)ccc2OC)cc1`: -87.6% (active); `CCN1CCN(C(c2cccnc2)c2cc(Cl)c3cccnc3c2O)CC1` (stereo unspecified): -99.3% (active); `Cc1ccsc1C(=O)N/N=C/c1ccc([N+](=O)[O-])cc1`: -4.19% (inactive). As for `COc1ccc([C@H]2CC(=O)C[C@@H](CCn3cc(CC4CCCC4)nn3)O2)cc1`, the figure is -3.9% (inactive); as for `CCCOc1ccc(F)cc1-c1cc(C(=O)Nc2ccc(F)c(Cl)c2)[nH]n1`, 2.38% (inactive). Take `CN(C)C(CNC(=O)c1cc(Br)c(Br)s1)c1ccco1` (stereo unspecified): the activity change was 0.728% (inactive). For the molecule `COc1ccccc1-c1cc2nc(NCc3cccc(Cl)c3)ccn2n1`, the activity change is 3.38% (inactive).

As to `COc1cccc(/C=N/Nc2ncc(C(F)(F)F)cc2Cl)c1O`, the activity change was -98.2% (active). As for `COc1ccc(C(=O)Nc2c(N)nc(SCC(=O)Nc3ccc(C(C)=O)cc3)[nH]c2=O)cc1`, the figure is -2.12% (inactive); as for `CC(O)(c1cccc(F)c1)c1nc(-c2ccc3c(c2)OCO3)cs1` (stereo unspecified), 0.33% (inactive); as for `Cc1[nH]c2ccccc2c1C(=O)c1cc([C@H](NC(=O)OC(C)(C)C)C(C)C)sc1N`, -23.1% (inactive).

With `CC(=O)Nc1cccc(-c2cc(NC=O)c3ncc(-c4ccc(F)c(Cl)c4)n3c2)c1`, the activity change was 6.58% (inactive).

With `COc1ccc(/C=N/N(C)C2=NS(=O)(=O)c3ccccc32)cc1OC`, the activity change was -89.3% (active).

Regarding `COc1ccc(C=C2CCC3C(CCCC34OCCO4)C2=O)cc1` (stereo unspecified), the activity change was -0.25% (inactive).

`O=C(NCCCc1ccccc1)C(=O)NCC1OCCN1S(=O)(=O)c1ccccc1` (stereo unspecified): the activity change was 22.6% (inactive). Next, `NC(=O)N/N=C\c1cccs1`: -12.4% (inactive); `O=Nc1c(O)cc(O)c2ccccc12`: -6.15% (inactive). Consider `Cc1cccc(C(=O)C(O)(c2ccccc2)C2CCCCC2=O)c1` (stereo unspecified), for which the activity change was 3.76% (inactive).

In the case of `COCCCNc1ccn2nc(-c3ccc(CC(C)C)cc3)cc2n1`, the activity change was 4.88% (inactive).

`COc1ccc2cc1Oc1ccc(cc1)C[C@H]1c3cc(c(OC)cc3CCN1C)Oc1c(O)c(OC)cc3c1[C@H](C2)N(C)CC3`: the activity change is -4.43% (inactive).

Regarding `O=C(CSc1nc2ccccc2o1)N1CCN(c2ccc(Cl)cc2)CC1`, the activity change was -0.51% (inactive).

As for `Cc1nc2ccccc2nc1N/N=C/c1ccc(O)cc1O`, the activity change is -92.6% (active).

As for `COc1cccc(/C=N/NC(=O)c2[nH]nc3c2CCc2ccccc2-3)c1O`, the activity change is -67.1% (active). As for `NS(=O)(=O)c1ccc(CCNS(=O)(=O)c2cccc3cccnc23)cc1`, the figure is 3.18% (inactive); as for `Cc1ccc(C(=O)N/C(=C\c2cccs2)C(=O)NCCc2ccccn2)cc1C`, -19.9% (inactive); as for `Cc1ccc(C(=O)Oc2coc(CSc3nnc(NC(=O)c4cccs4)s3)cc2=O)cc1C`, -16.7% (inactive). As for `O=c1[nH][nH]c2c1[C@H](c1ccc(Cl)cc1)O[C@H](CCc1ccccc1)C2`, the figure is 1.98% (inactive). Consider `NC(c1ccccc1)c1csc(NC(=O)Nc2cccc(C(F)(F)F)c2)n1` (stereo unspecified), for which the activity change is -14.2% (inactive). As for `CC(C)Oc1ccc(CN2CCC2(C)C(=O)NCc2ccc(C(F)(F)F)cc2)cc1` (stereo unspecified), the figure is 0.872% (inactive); as for `CC(=O)Nc1cccc(-c2ccnc3c2CC(C)(C(=O)NCc2ccco2)O3)c1` (stereo unspecified), -10.5% (inactive); as for `O=C(OCC(=O)N1CCCC1)c1ccc(Cl)nc1`, 2.13% (inactive).

On to `COc1ccc(C(C(=O)NCc2ccccc2)n2c(=O)c(-c3ccccc3)nc3ccccc32)cc1` (stereo unspecified), for which the activity change was 0% (inactive).

`Nc1cccc(-c2cncc(N3CCN(Cc4ccccn4)CC3)n2)c1`: the activity change is 1.71% (inactive). Next, `Oc1ccc(-c2nc3ccccc3nc2-c2ccc(O)cc2O)c(O)c1`: -12.2% (inactive); `COc1cc(OC)c(/C=N/NC(=O)c2ccc([N+](=O)[O-])cc2)cc1Br`: -0.151% (inactive).

Consider `COc1ccc(CCn2c(=N)c(C(=O)NCc3ccco3)cc3c(=O)n4cccc(C)c4nc32)cc1`, for which the activity change is -81.7% (active).

Take `COc1ccc(Cc2nnc(SC)[nH]c2=O)cc1`: the activity change is 0.0747% (inactive). On to `CCCC/C=C/c1cccc2nncn12`, for which the activity change was 2.58% (inactive). Next, `CCCCNC(=O)CSc1nc2n[nH]c(C)c2c(=N)n1-c1cccc(Cl)c1C`: -0.913% (inactive); `CC(C)(C)OC(=O)NCCCCCNC(=O)c1nc[nH]c1C(=O)NCc1ccccc1`: 4.97% (inactive).

As to `O=S(=O)(NCCOc1cccc2cccnc12)c1ccc(F)cc1`, the activity change is 6.61% (inactive). As for `CCOC(=O)N/N=C/c1cccnc1`, the figure is 25.9% (inactive); as for `O=C(CSc1nc2cccc(F)c2c(=O)n1-c1ccccc1)Nc1ccc2c(c1)CCC2`, 8.09% (inactive); as for `Cc1ccc(-n2ncc3c(Nc4cccc(C(=O)O)c4)ncnc32)cc1`, -74.4% (active). For `Cc1cc(=O)[nH]c(N/N=C/c2c(C)nn(-c3ccccc3Cl)c2Cl)n1`, the activity change was 5.1% (inactive).

`Cc1ccc(S(=O)(=O)N2CCCCC2)cc1NC(=O)CCNC(=O)c1ccccc1Cl`: the activity change was 2% (inactive). As to `CCOc1cccc(/C=N/N2C(=O)CSC2=S)c1O`, the activity change is -92.9% (active).

As for `CC1(C)OC(=O)C2=C(C[C@@H](C3CC3)O[C@H]2CCc2cccc(Cl)c2)O1`, the activity change was 11.1% (inactive). Next, `CCOC(=O)N1CCN(C(=O)C[C@@H]2C[C@@]3(C(=O)OC)CCCCC=C3N(CCC3=CCCCC3)C2=O)CC1`: -2.03% (inactive); `O=C1c2ccccc2C(=O)N1CCCc1nc(-c2ccccc2)no1`: 5.59% (inactive); `COC(=O)[C@@]12C[C@@H](CC(=O)NCCCCc3ccccc3)C(=O)N(Cc3ccccc3)C1=CCC(C)(C)C2`: -0.75% (inactive). With `Cc1c(NC(=O)CSc2cccc3cccnc23)c(=O)n(-c2ccccc2)n1C`, the activity change was -87.1% (active).

Turning to `CCOc1cc2ccccc2cc1C(=O)Nc1ccccn1`, the activity change was -7.02% (inactive). As for `C=CCNC(=O)COc1coc(CN2CCN(Cc3ccccc3)CC2)cc1=O`, the figure is 2.1% (inactive).

As to `O=C(COc1ccccc1F)Nc1nc(-c2ccccn2)cs1`, the activity change is -89% (active). Next, `O=C(NCc1ccc(F)cc1)c1cc(C2CCCCN2C(=O)c2cccs2)on1` (stereo unspecified): 4.5% (inactive); `COc1ccc(-c2cnc3c(c2)C(=O)N([C@H](C)CO)C[C@@H](C)[C@H](CN(C)Cc2ccccc2)O3)cc1`: -12.8% (inactive). Next, `Cc1cc(NC(=O)CSc2ncc(C(F)(F)F)cc2Cl)no1`: -2.36% (inactive). As for `CCCCCCN1CCN(C2CN(Cc3cn(CCCCCC)nn3)S(=O)(=O)C2)CC1` (stereo unspecified), the figure is 0.678% (inactive); as for `Oc1ccc2ccccc2c1N=Nc1nccs1`, -93.9% (active). Consider `COC(=O)c1ccc(NCC(=O)c2ccccc2)cc1`, for which the activity change is 6.11% (inactive). As for `Cc1cc([N+](=O)[O-])c(N2CCC[C@@H]2C(=O)O)c([N+](=O)[O-])c1`, the figure is 4.03% (inactive). Next, `CC1(C(=O)NS(=O)(=O)c2ccc3ccccc3c2)CCN1C(=O)C1(c2ccc(Cl)cc2)CCC1` (stereo unspecified): -4.19% (inactive); `COc1cccc(-n2c(SCC(=O)NC3CCCCC3)nc3n[nH]c(C)c3c2=N)c1`: -66.5% (active); `O=C(COC(=O)c1ccccn1)NNC(=O)c1ccc(Br)cc1`: -15.7% (inactive). On to `O=C1c2ccccc2C(=O)N1CCCCCCN1C(=O)c2ccccc2C1=O`, for which the activity change was 6.03% (inactive). Next, `COC(=O)[C@]12CCCCC=C1N(CCC1=CCCCC1)C(=O)[C@H](CC(=O)N1CCSCC1)C2`: -7.56% (inactive). On to `CCCCCCCN=C(C)c1ccccc1O`, for which the activity change was 2.02% (inactive). As for `CSCCC(c1nnnn1Cc1ccccc1)N1CCN(C/C=C/c2ccccc2)CC1` (stereo unspecified), the figure is -18.4% (inactive). As for `O=C(NCc1cccnc1)c1cc(C2CCCN(C(=O)CCCc3ccccc3)C2)on1` (stereo unspecified), the figure is 0.406% (inactive); as for `CC(C)c1cccc(C(C)C)c1Nc1cn[nH]c1`, -13.7% (inactive); as for `CC(=O)Nc1cccc(-c2ccnc3c2CC(C)(C(=O)NCc2ccccc2)O3)c1` (stereo unspecified), 0.959% (inactive). Next, `CCN(CC)CCOc1ccc2c(c1)C(=NNC(=O)c1ccccn1)c1cc(OCCN(CC)CC)ccc1-2`: -70.2% (active). Regarding `Cc1ccc(-n2c(SCC(=O)NCCC3=CCCCC3)nc3n[nH]c(C)c3c2=N)cc1Cl`, the activity change was -20.7% (inactive). Next, `COc1ccc(/C=N\NC(=O)c2sc(N)nc2C)cc1OC`: -68.1% (active); `Cc1cccn2c(=O)c3cc(C(=O)NCCN4CCOCC4)c(=N)n(Cc4cccnc4)c3nc12`: -25.6% (inactive). With `COc1ccc(Cc2nnc(N/N=C/c3ccccc3O)[nH]c2=O)cc1OC`, the activity change is -73.4% (active). Next, `Cc1c(NC(=O)COC(=O)/C=C/c2cccc(F)c2)c(=O)n(-c2ccccc2)n1C`: 0.516% (inactive). As for `Cc1cc(Nc2ccc(C(=O)N3CCCCC3)cc2)c2cccc(C)c2n1`, the figure is 1.83% (inactive). Next, `Cc1ccc(Nc2ncnc3c2cnn3C)c(C)c1`: 3.32% (inactive).

In the case of `COc1ccc(-c2coc3c(C(=O)NC(C)C)cccc23)c(C)c1`, the activity change is -12.9% (inactive).

Take `C/C(=N\Nc1ccc(Cl)nn1)c1ccccc1O`: the activity change was -87.6% (active).
